Experimental data published in PubChem BioAssay (NCI).
About 83,000 compounds went through this panel and 20% of them were active in at least one assay; those are over-represented in the sample as a whole.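 Percent growth is the endpoint: 0 to 100 indicates growth inhibition (40 means 60% inhibition), 0 means no net growth, and negative values indicate cell death.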 A number with no mark means an inactive call. Calls of active or inactive are those of the source. Rule for the calls: active = growth percent below 10; inactive = the rest.

Assays:
Experiment in all cases: NCI-60 one-dose screen, 48 h (100 = growth as untreated, 0 = no growth, -100 = all killed)
Details in all cases: 10 µM
NCI-H23 lung = tested on: NCI-H23 lung
NCI-H226 lung = tested on: NCI-H226 lung
NCI-H322M lung = tested on: NCI-H322M lung
HOP-62 NSCLC = tested on: HOP-62 NSCLC
NCI-H460 lung = tested on: NCI-H460 lung
HOP-92 NSCLC = tested on: HOP-92 NSCLC
NCI-H522 lung = tested on: NCI-H522 lung
786-0 renal = tested on: 786-0 renal
A549/ATCC NSCLC = tested on: A549/ATCC NSCLC
COLO 205 colon = tested on: COLO 205 colon

SMILES	growth (NCI-H23 lung) [%]	growth (NCI-H226 lung) [%]	growth (NCI-H322M lung) [%]	growth (HOP-62 NSCLC) [%]	growth (NCI-H460 lung)	growth (HOP-92 NSCLC)	growth (NCI-H522 lung)	growth (786-0 renal) [%]	growth (A549/ATCC NSCLC) [%]	growth (COLO 205 colon)
CCOC(=O)c1ccc(Nc2sc(C(=O)c3cccc([N+](=O)[O-])c3)c(N)c2C#N)cc1	34.2	41	55	27.3	4.75% (active)	43%	5.23% (active)	24.7	–	–
O=[N+]([O-])c1cccc(C(F)(F)F)c1	101	98.5	132	96.9	98.1%	87.8%	85.5%	107	94.7	108%
COc1ccccc1C1OC2=Nc3cc(C)c(C)cc3NC2C1=O (stereo unspecified)	79	21.7	80.3	47.9	14.1%	67.7%	91%	14	67.6	79.1%
CCN1C(=O)/C(=C/C=C/N(C)c2ccccc2)SC1=S	92.9	66.4	94.6	36.2	94.7%	103%	60.9%	79.8	82.8	104%
CCC(O)CC(CC)CO (stereo unspecified)	101	102	110	108	94.3%	98.8%	117%	106	105	117%
O=S(=O)(O)CC(O)CN1CCN(CCO)CC1 (stereo unspecified)	94.2	108	112	110	114%	86.2%	89%	105	98.8	106%
O=C(CC(=O)c1ccccc1O)c1ccccc1	80.8	88.6	103	77.2	88.8%	100%	83.1%	89.5	89.8	101%
O=C1NC(=O)C2C(=O)NC(=O)C1C21CCc2ccccc21 (stereo unspecified)	91.8	87.7	106	94.3	115%	89.5%	97.4%	101	103	125%
COc1cccc(Sc2ccc([N+](=O)[O-])c3no[n+]([O-])c23)c1	68.8	85.3	88.7	103	95.7%	3.91% (active)	-19.9% (active)	–	84	-42.2% (active)
C1CNC(C2=NCCN2)=N1	106	103	90.9	99.4	101%	93.6%	101%	103	–	114%
c1ncc2[nH]cnc2n1	104	99.5	85.7	104	105%	89.4%	89.2%	95.2	86.7	101%
C/C(=N\NC(=O)c1ccccc1N)c1ccccc1O	38.7	52.8	26.4	43.3	23.5%	18.2%	–	60.6	28.2	9.89% (active)
Nc1ccc(N=Nc2ccc(S(=O)(=O)O)cc2)c2ccccc12	86.2	87	91.8	63.7	94.8%	76.9%	95.7%	106	–	90.7%
O=C(Cc1ccc(OCc2ccccc2)cc1)NCc1ccc2c(c1)OCO2	78.3	99.6	80.8	77.9	28.7%	86.8%	–	88.7	58.2	85.5%
c1ccc(Cc2ccccc2)cc1	107	112	96.2	101	109%	59.2%	–	92.7	39.8	125%
CC1CC(O)CC(C)(C)C1 (stereo unspecified)	98.4	106	98.2	97.9	106%	96.5%	–	107	97.3	102%
